Results on 40 compounds are retold here after PubChem BioAssay (EPA / NIEHS).

Calls of active or inactive are those of the source. Rule for the calls: active = hit-call score of the fitted dose curve at least 0.9, where 1 is the maximum; inactive = score below 0.9.

Transcription factor Sp1 (Homo sapiens), sequence (P08047 whole entry, looked up): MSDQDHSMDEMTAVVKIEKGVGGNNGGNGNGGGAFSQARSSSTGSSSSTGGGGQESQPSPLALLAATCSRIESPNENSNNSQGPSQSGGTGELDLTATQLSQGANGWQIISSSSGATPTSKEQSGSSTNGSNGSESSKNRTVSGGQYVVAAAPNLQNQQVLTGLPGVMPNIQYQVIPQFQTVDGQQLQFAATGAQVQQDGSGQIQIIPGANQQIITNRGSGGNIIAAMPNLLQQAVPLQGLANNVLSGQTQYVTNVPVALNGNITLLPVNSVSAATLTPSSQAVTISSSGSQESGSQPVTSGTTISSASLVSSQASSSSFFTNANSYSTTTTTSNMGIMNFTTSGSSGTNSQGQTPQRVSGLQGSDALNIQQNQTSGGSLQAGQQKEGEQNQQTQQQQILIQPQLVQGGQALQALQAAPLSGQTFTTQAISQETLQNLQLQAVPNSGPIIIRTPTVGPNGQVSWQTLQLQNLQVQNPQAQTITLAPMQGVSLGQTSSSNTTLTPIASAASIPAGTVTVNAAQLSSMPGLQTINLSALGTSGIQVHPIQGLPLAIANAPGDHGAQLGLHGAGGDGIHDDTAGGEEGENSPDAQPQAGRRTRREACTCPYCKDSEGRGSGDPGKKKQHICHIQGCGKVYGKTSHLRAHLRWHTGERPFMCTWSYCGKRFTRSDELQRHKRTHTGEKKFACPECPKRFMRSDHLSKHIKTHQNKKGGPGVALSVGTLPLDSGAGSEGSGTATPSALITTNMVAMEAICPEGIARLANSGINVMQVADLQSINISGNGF

The assay addresses Transcription factor Sp1 (Homo sapiens) (UniProt P08047). Kind of assay: ATG_Sp1_CIS: Attagene CIS-FACTORIAL HepG2 Assay for human Specificity Protein 1 (Sp1) (AID 2282961). The conditions noted are these: HepG2 Sp1 cis-reporter transcription, actives raise or lower the signal. The method, then:
ATG_CIS is a cell-based, multiplexed-readout assay that uses HepG2, a human liver cell line, with measurements taken at 24 hours after chemical dosing in a 24-well plate.ATG_Sp1_CIS is one of 52 assay component(s) measured or calculated from the ATG_CIS assay. It is designed to make measurements of mRNA induction, a form of inducible reporter, as detected with fluorescence intensity signals by Reverse transcription polymerase chain reaction (RT-PCR) and Capillary electrophoresis technology.Data from the assay component ATG_Sp1_CIS was analyzed into 1 assay endpoint. This assay endpoint, ATG_Sp1_CIS, was analyzed with bidirectional fitting relative to DMSO as the negative control and baseline of activity. Using a type of inducible reporter, measures of mRNA for gain or loss-of-signal activity can be used to understand the reporter gene at the transcription factor-level as they relate to the gene SP1. Furthermore, this assay endpoint can be referred to as a primary readout, because this assay has produced multiple assay endpoints where this one serves a reporter gene function. To generalize the intended target to other relatable targets, this assay endpoint is annotated to the dna binding intended target family, where the subfamily is zinc finger.
Human liver HepG2 cells are transiently transfected with multiple reporter transcription units (MRTUs) in 6-well plates using FuGene 6 reagent (Roche; 3 ml FuGene/1 mg DNA). The MRTU constructs are regulated by a cis-regulating element (promoter). […] A major difference between the CIS and TRANS system is that in CIS activities of endogenous TFs are measured, whereas the TRANS assay evaluates changes in activities of exogenous, chimeric NR-Gal4 proteins. […] At the end of 24 hour incubation, total RNA was isolated using TriZol reagent (Invitrogen). The isolated RNA is then reverse-transcribed using oligo(dT) primer and Mo-MLV reverse transcriptase (Invitrogen) with DNAse I (Ambion) treatment for 30 min. The one-tenth of the produced cDNA was amplified by PCR using Taq DNA polymerase (Invitrogen) and two reporter sequence-specific primers. The PCR products were fluorescently labeled by primer extension with 6-arboxyfluorescein (6-FAM) 5'-labeled reporter sequence-specific primer (2 min at 95 C, 20 s at 68 C and 10 min at 72 C) and these products were digested with 5U of HpaI (New England Biolabs) for 2h at 37 C. The fragments were purified using Qiaquick PCR columns (Qiagen), analyzed on an ABI 3130xL genetic analyzer (Applied Biosystems) with peak positions identified by using a set of X-rhodamine (ROX)-labeled MapMarker1000 molecular weight standards (BioVentures). The raw capillary electrophoresis data was processed using Attagraph software (Attagene).
`CN(C)C(=O)C(c1ccccc1)c1ccccc1`: the result was inactive.
Consider `O=C(O)c1cc[c]([Hg][Cl])cc1`, for which the AC50 was 11.1 µM (active).
For the compound `CSc1nc(N=[N+]=[N-])nc(NC(C)C)n1`, the outcome was inactive.
Consider `CC(C)C#N`, for which the compound was called inactive.
On the same count and under the same terms, under `O=C1C(Cl)=C(Cl)C(=O)C(Cl)=C1Cl` stands “inactive”.
On the same count and under the same terms, for `CC(O)CN(CC(C)O)CC(C)O` (stereo not given) the value was “inactive”; for `CC(Cc1ccc(C(C)(C)C)cc1)CN1C[C@@H](C)O[C@@H](C)C1` (stereo not given in full), “inactive”.
`CC(=O)c1cc2c(cc1C)C(C)(C)C(C)CC2(C)C` (stereo not given): the AC50 was 27.2 µM (active).
Take `S=c1[nH]c2ccccc2[nH]1`: the compound was called inactive.
As for `CCOC(=O)NC(=S)Nc1ccccc1NC(=S)NC(=O)OCC`, the compound was called inactive.
On to `COc1ccc(CO)cc1`, for which the compound was classed as inactive.
Still for that read-out and setting: for `CC(C)CCCCCCCOP(=O)(Oc1ccccc1)Oc1ccccc1` the value was “inactive”; for `CC1CCCC1.[C-]#[O+].[C-]#[O+].[C-]#[O+].[Mn]`, “inactive”.
Same read-out and setting: under `O=C=Nc1ccccc1` stands “inactive”.
Consider `CCC(C)c1cc([N+](=O)[O-])cc([N+](=O)[O-])c1OC(=O)C=C(C)C` (stereo not given), for which the AC50 is 26.2 µM (active).
As for `CNC(=N[N+](=O)[O-])NCC1CCOC1` (stereo not given), the compound was classed as inactive.
The same measure, in the same setting: under `CCCCOP(=O)(O)OCCCC` stands “inactive”; under `Cl/C=C\CCl`, “inactive”.
Consider `CCCCCc1cc(O)cc(O)c1`, for which the call was inactive.
Same read-out and setting: under `COC(C)(C)CCC[C@H](C)C/C=C/C(C)=C/C(=O)OC(C)C` stands “inactive”; under `CC(C)CCCCCCCOC(=O)c1ccccc1C(=O)OCCCCCCCC(C)C`, “inactive”.
Still for that read-out and setting: under `Nc1ccc(-c2ccc(N)c(N)c2)cc1N` stands “inactive”; under `Nc1ccc([N+](=O)[O-])cc1N`, “inactive”; under `O=C(CCN1CC1)OCC(CO)(COC(=O)CCN1CC1)COC(=O)CCN1CC1`, “inactive”.
The same measure, in the same setting: under `C=CCN(CC=C)C(=O)C(Cl)Cl` stands “inactive”.
As for `C=CC(=O)OCCO`, the AC50 was 156 µM (active).
For `Oc1ccc(Cl)cc1`, the compound was classed as inactive.
Still for that read-out and setting: under `COCC(=O)N(c1c(C)cccc1C)N1CCOC1=O` stands “inactive”.
The same measure, in the same setting: for `CC(C)(C)C(O)C(Oc1ccc(-c2ccccc2)cc1)n1cncn1` (stereo not given) the value was “inactive”; for `COC(=O)COc1ccc(Cl)cc1Cl`, “inactive”; for `O=C1C=CC(=O)C=C1`, “inactive”.
The same measure, in the same setting: for `Oc1ccc(C2(c3ccc(O)cc3)c3ccccc3-c3ccccc32)cc1` the value was “inactive”; for `O=S(=O)(O)O`, “inactive”; for `Cc1ncc(C[n+]2csc(CCO)c2C)c(N)n1`, “inactive”.
As to `O=CNC(N1CCN(C(NC=O)C(Cl)(Cl)Cl)CC1)C(Cl)(Cl)Cl` (stereo not given), the compound was called inactive.
On the same count and under the same terms, under `C[C@]12CC[C@H]3[C@@H](CC[C@@]45O[C@@H]4C(O)=C(C#N)C[C@]35C)[C@@H]1CC[C@@H]2O` stands “inactive”; under `CN(C)CCC#N`, “inactive”.
For `Cc1ccc(N(SC(F)(Cl)Cl)S(=O)(=O)N(C)C)cc1`, the AC50 was 18.8 µM (active).
Turning to `CCC(=O)c1ccc(Cl)cc1`, the result was inactive.
Still for that read-out and setting: for `C[N+](C)(C)CC(=O)[O-]` the value was “inactive”.

What is called AC50 is the concentration at which the activity in the assay is half-maximal.
